L3MBTL1 inh = inhibitors of human L3MBTL1; Potency, µM (series often up to 57.1 µM), inactives show at the highest dose activity, negative = inhibition, hits mostly inhibitors; 0.66% of 230,000 active; Q9Y468; AlphaScreen L3MBTL1–H3K9me1 peptide binding; also: % is scaled to controls: 0 for no effect and ±100 for the full control effect; nearly all actives have a fitted effect of over 60% in size
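First, the protein-peptide complex forms for 30 min at room temperature (L3MBTL1 50 nM, biotinylated H3K9me1 peptide 75 nM). Next, compounds are pin-transferred and incubated 30 min. Finally, AlphaScreen beads are added and read after 30 min.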
G9a inh = inhibitors of human histone lysine methyltransferase G9a; 8.8% of 350,000 active; Potency, µM (doses to about 102 µM), without a hit: top-dose activity, negative = inhibition, actives largely listed as inhibitors; G9a H3K9 monomethylation, AlphaScreen, 2 h; Q96KQ7; also: % is scaled to controls: 0 for no effect and ±100 for the full control effect; nearly all actives have a fitted effect of over 75% in size
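AlphaScreen read-out: biotin-H3K9 peptide (500 nM) methylation by 20 nM enzyme with 20 uM SAM, 2 h at room temperature after 15 min compound preincubation; anti-monomethyl H3K9 antibody plus donor/acceptor beads, 10 min dark.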
BAZ2B inh = BAZ2B (human) inhibition; Q9UIF8; AlphaScreen BAZ2B-H3K14Ac peptide displacement; Potency, µM (titrated, usually from 114 µM), without a hit: at the highest dose activity change, negative = inhibition, most hits filed as inhibitors; 4.4% of 360,000 active; AID 504333; also: % is scaled to controls: 0 for no effect and ±100 for the full control effect; nearly all actives have a fitted effect of over 60% in size
Target sequence (Q9UIF8 whole entry, looked up): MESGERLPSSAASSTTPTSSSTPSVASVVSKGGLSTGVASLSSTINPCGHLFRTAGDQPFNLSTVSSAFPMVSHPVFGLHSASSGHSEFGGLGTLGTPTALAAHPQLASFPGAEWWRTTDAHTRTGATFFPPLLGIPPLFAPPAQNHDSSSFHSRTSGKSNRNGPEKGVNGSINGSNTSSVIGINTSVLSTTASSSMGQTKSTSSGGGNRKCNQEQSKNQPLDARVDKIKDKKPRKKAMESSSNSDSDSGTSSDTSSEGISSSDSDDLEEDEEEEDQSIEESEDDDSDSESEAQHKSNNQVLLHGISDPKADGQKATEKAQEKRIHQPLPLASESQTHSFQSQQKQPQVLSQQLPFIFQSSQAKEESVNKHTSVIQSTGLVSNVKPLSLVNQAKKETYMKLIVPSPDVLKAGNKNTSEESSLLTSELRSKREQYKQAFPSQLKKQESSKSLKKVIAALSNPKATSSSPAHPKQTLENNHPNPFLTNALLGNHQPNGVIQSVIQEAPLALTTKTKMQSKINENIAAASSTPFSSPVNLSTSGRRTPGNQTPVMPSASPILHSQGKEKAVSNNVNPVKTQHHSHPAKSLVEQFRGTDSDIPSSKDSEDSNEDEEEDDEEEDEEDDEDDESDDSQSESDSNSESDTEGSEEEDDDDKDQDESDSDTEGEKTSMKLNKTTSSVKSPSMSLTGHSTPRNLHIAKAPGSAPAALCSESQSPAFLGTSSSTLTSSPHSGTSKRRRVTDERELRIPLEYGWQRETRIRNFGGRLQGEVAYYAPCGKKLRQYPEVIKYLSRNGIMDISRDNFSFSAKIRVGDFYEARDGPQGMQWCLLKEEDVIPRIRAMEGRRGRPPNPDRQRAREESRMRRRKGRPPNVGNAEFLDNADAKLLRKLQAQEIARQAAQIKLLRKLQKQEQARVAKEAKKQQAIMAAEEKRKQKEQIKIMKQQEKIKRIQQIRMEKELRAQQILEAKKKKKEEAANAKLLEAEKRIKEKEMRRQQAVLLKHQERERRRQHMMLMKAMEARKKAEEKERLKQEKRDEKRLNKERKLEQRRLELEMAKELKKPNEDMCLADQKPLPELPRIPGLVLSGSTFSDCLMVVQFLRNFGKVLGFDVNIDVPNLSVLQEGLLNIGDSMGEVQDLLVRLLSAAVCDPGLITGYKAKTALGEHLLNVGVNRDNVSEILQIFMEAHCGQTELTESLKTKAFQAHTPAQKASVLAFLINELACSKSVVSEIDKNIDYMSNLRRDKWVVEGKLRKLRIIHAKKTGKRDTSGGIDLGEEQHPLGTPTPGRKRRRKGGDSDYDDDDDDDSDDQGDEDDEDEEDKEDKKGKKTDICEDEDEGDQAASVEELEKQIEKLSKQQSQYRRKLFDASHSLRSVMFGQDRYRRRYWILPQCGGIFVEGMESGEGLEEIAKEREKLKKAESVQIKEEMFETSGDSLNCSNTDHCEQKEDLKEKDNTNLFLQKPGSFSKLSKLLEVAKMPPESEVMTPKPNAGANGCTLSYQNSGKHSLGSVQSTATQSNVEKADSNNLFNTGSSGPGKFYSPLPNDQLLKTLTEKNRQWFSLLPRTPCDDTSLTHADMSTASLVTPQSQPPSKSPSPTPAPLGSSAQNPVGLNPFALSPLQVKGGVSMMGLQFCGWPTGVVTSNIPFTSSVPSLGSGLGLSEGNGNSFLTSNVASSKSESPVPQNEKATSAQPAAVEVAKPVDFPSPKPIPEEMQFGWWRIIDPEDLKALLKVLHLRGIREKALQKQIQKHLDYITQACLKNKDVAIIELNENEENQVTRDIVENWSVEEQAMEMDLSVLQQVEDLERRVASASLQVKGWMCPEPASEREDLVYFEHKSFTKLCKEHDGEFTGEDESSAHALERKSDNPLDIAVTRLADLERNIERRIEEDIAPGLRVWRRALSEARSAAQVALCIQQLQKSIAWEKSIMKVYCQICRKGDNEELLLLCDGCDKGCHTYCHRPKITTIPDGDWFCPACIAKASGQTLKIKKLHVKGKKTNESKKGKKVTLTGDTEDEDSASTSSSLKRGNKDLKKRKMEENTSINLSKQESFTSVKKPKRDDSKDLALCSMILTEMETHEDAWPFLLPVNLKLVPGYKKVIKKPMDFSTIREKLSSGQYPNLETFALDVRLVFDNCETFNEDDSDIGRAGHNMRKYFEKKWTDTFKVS
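BAZ2B 50 nM plus b-H3(5-23)K14Ac 50 nM, PBS pH 7.4/0.01% Tween-20, 30 min RT; compound added (max 110 uM), 30 min RT; streptavidin donor/Ni-chelate acceptor beads 10 ug/mL final, 20 min dark; AlphaScreen read.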
HP1b binding inh = inhibitors of HP1-beta chromodomain binding to methylated histone tails. 0.56% of 390,000 active. AlphaScreen HP1-beta / biotin-H3K9me3 peptide binding. Potency, µM (top dose mostly 114 µM), inactives show at the top dose activity change, negative = inhibition, hits mostly inhibitors. AID 540317. P83916; also: nearly all actives have a fitted effect of over 70% in size
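AlphaScreen: HP1-beta (50 nM) preformed 30 min with biotin-H3(1-18)K9me3 peptide (50 nM) in PBS pH 7.4, 0.01% Tween-20. Compound added for 30 min at RT, then streptavidin donor/nickel chelate acceptor beads (10 ug/mL) for 30 min.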
JMJD2A Tudor inh = JMJD2A Tudor domain (human) inhibition; AID 504339; O75164; Potency, µM (series often up to 114 µM), for the others: at the highest dose activity change, negative = inhibition, most hits filed as inhibitors; AlphaScreen JMJD2A-Tudor / H3K4me3 peptide binding; 4.4% of 390,000 active; also: % is scaled to controls: 0 for no effect and ±100 for the full control effect; nearly all actives have a fitted effect of over 50% in size
Starred values were filed as active, the others as inactive; ? = inconclusive; . = not tested or not shown; ! = not confirmed by another sample; [ ] = dose if it differs, or a comment. Most compounds without a hit are left out; they make up all but 11% or so of the library. Calls follow the shape of the dose curve; as a rule, active = well fitted inhibition curve with a large enough effect; inconclusive = small, poorly fitted or top-dose-only effect; inactive = no such curve, though single readings can be large or run the other way. Potency is read from the fitted curve at half-maximal effect.

SMILES	L3MBTL1 inh	G9a inh	BAZ2B inh	HP1b binding inh	JMJD2A Tudor inh
COc1cc(-c2nn3c(-c4ccco4)nnc3s2)cc(OC)c1OC	-3%	22%	6%	.	.
CN1/C(=C/c2cccc[n+]2CCO)Sc2ccccc21	3%	45µM*	56µM*	-13%	?
O=C(/C=C/c1ccccc1)C1=C(O)C(=O)N(CCO)C1c1cccc([N+](=O)[O-])c1 (stereo unspecified)	-1%	?	-25%	24%	-7%
Cc1c(C(=O)N/N=C/c2ccccn2)nnn1-c1nonc1N	.	?	45µM*	29%	89µM*
CCCCC1C2C(=O)N(c3ccccc3)C(=O)C2ON1c1ccccc1 (stereo unspecified)	4%	7%	0%	55%	-2%
COc1ccc(CN2CCNC(=O)C2CC(=O)N(C)Cc2nc(C)cs2)c(OC)c1 (stereo unspecified)	.	50µM*	-33%	9%	-8%
Cc1occc(=O)c1O	3%	?	?	23%	25µM*
O=C(c1cc(-c2ccc(O)cc2)on1)N1CCN(c2ccccc2)CC1	.	-4%[59 µM]	?	-22%	56µM*
Cc1ccc2[nH]c3c(=S)nc[nH]c3c2c1	7%	1.8µM*	-2%	16%	?
COc1ccccc1NC(=O)Cn1c(=O)c(CNc2ccccc2)cc2cc(OC)c(OC)cc21	.	?	-18%	12%	-22%
Cc1ccccc1C(=O)Nc1cc2c(cc1N1CCOCC1)n(C)c(=O)n2C	.	-22%[59 µM]	50µM*	7%	-16%
COc1ccc(CN(C(=O)c2ccc(-c3ccccc3)[nH]2)C(C(=O)NCC2CCCO2)c2ccc(C)o2)cc1 (stereo unspecified)	-17%	-11%[0.501 µM]	45µM*	-18%	?
Nc1nc(Nc2ccc(Cl)cc2)nc(NCCO)c1[N+](=O)[O-]	.	50µM*	?	14%	-1%
COc1cc(C2C(C(C)=O)=C(C)Nc3ncnn32)ccc1O (stereo unspecified)	4%	-1%[59 µM]	2%	28%	-1%
CCOC(=O)c1cc2c(ccn2C)n1CC(=O)N(Cc1ccccc1)c1ccccc1	?	28µM*	32µM*	-46%	25µM*
Cc1nn(CCc2n[nH]c(=S)n2-c2ccc(F)c(Cl)c2)c(C)c1[N+](=O)[O-]	-1%	?	-6%	9%	-23%
COc1ccc(Br)cc1CNC(=O)c1cnc2sc(N3CCCCCC3)nn2c1=O	.	-1%[59 µM]	-9%	-27%	-24%
O=C(CSc1nnc(-c2ccc(O)cc2)o1)NNC(=O)c1ccncc1	.	18µM*	?	8%	?
COc1cccc(C(C)=C2SC(=S)NC2=O)c1	.	.	.	?	-35%
Cc1ccc(C)c(N2CCN(C(=O)c3cc(S(=O)(=O)N4CCCC4)c[nH]3)CC2)c1	.	-9%[59 µM]	?	0%	-28%
CCn1c(=O)c([N+](=O)[O-])c(N2CCSCC2)c2ccccc21	-3%	.	?	-15%	-35%
CC(=O)c1ccc(OCC(=O)Nc2ccc(N3CCCCC3)cc2)cc1	-19%	-17%[12.7 µM]	45µM*	?	?
O=C(NC(=S)Nn1cnc2c(cnn2-c2ccccc2)c1=O)c1ccc(Oc2ccccc2)cc1	0%	7%[59 µM]	5%	12%	-12%
O=S(=O)(Cc1ccccc1)NCc1cccnc1	-4%	?	-2%	19%	-5%
O=C(O)CCSc1ccccn1	-1%	14µM*	1%	17%	-16%
SMILES	L3MBTL1 inh	G9a inh	BAZ2B inh	HP1b binding inh	JMJD2A Tudor inh
CC(C)N1C/C(=C/c2ccsc2)C(=O)/C(=C/c2ccsc2)C1	-13%	?	45µM*	-13%	?
CCc1ccc(/C=C2/Sc3ccccc3N(CC(=O)NCCCN3CCOCC3)C2=O)cc1	.	-12%	35µM*	-9%[57 µM]	?
CCOc1ccc(C2C(C#N)=C(N)SC(N)=C2C#N)cc1OC	0%	8.9µM*	?	.	.
C[C@H]1CN([C@@H](C)CO)C(=O)c2cccc(NS(=O)(=O)c3cn(C)cn3)c2O[C@H]1CN(C)S(C)(=O)=O	-2%	.	.	88%	-2%
O=C(O)C(Cc1ccccc1)N1C(=O)/C(=C/C=C/c2ccco2)SC1=S (stereo unspecified)	1.3µM*	.	8.9µM*	10µM*	10µM*
N#Cc1c2n(c(=S)n(-c3ccccn3)c1=O)CCCCC2	6%	22µM*	5%	23%	-13%
COc1ccc(N2C(=O)CC(N3CCN(Cc4ccc5c(c4)OCO5)CC3)C2=O)cc1 (stereo unspecified)	-16%	40µM*	-2%	35%	-19%
CCc1ccc(NC(=O)CC2C(=O)N(c3cccc(C)c3)C(=O)N2Cc2cccc(OC)c2)cc1 (stereo unspecified)	.	-8%[59 µM]	-10%	16%	-29%
CCOC(=O)c1c(C)[nH]c(C(=O)COC(=O)COc2ccccc2C=O)c1C	0%	-3%[59 µM]	-36%	-13%	45µM*
CC1=C(C(=O)Nc2ccc(C)cc2C)C(c2ccc(Cl)cc2)n2nc(C(=O)OC(C)C)nc2N1 (stereo unspecified)	2%	45µM*	-14%	10%	-7%
O=C(COC(=O)c1ccc(Cl)cc1O)NC(=O)C1CCCCC1	2%	50µM*	-15%	21%	6%
Cc1nnc(SCC(=O)N(CC(C)C)C2CCS(=O)(=O)C2)s1 (stereo unspecified)	4%	?	7%	25%	-5%
Cc1ccc(S(=O)(=O)NC(=O)NN2CC3CCCC3C2)cc1 (stereo unspecified)	.	7%[2.33 µM]	?	73%	89µM*
C=CCNC1=C(Cl)C(=O)N(Cc2ccccc2)C1=O	.	44%	73%	114%	63%
Cn1cccc1-c1cc(C(=O)N/N=C/c2ccc(Cl)cc2)[nH]n1	.	-15%	50µM*	-28%	?
CC1C(=O)N2CCCc3cc(NC(=O)C4CC4)cc1c32 (stereo unspecified)	3%	-12%	13%	-3%	-4%
O=S(=O)(c1ccc(F)cc1)N1CCC(N2CCCCCC2)CC1	1%	?	?	?	?
N#CCCN1CCN(C(=S)c2ccc(-c3ccc(Cl)c(Cl)c3)o2)CC1	-19%	?	.	?	50µM*
O=C(CN1CCN(Cc2ccccc2)CC1)Nc1nc2ccccc2s1	.	0%	-15%	22%	-21%
Cc1nn(C)c(Oc2cccc(C(F)(F)F)c2)c1C#N	5%	9%	0%	47%	2%
CCOC(=O)C1=C(N)OC2=C(C(=O)CC(C)(C)C2)C1c1ccccc1OC (stereo unspecified)	5%	.	-15%	37%	-10%
CCc1ccccc1NC(=O)c1sc2nc(C)cc(COC)c2c1N	.	21%[59 µM]	53%	180%	36%
Cc1nc(-c2nnc(SCC(=O)Nc3cc(Cl)cc(Cl)c3)n2C)cs1	12%	0%	-6%	13%	-6%
Cn1nc(-c2ccc(Cl)cc2)c2cc(C(=O)N3CCOCC3)sc21	.	-13%	11%	41%	-6%
COc1ccc(N2CCN(C(=O)COC(=O)CSc3ccccc3)CC2)cc1	-4%	16µM*	?	-12%	?
